According to PubChem BioAssay (NCI):
The panel holds about 79,000 compounds, 15% with a hit somewhere; the sample as a whole holds those more often. Cut-off read from the data, not from the text of the source: active = growth inhibition above about 70%; inactive = the rest.

Key:
[1] = NCI Yeast Anticancer Drug Screen. Data for the rad50 strain (AID 155);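 note: 0% = growth of vehicle-only cultures of the same strain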; settings: S. cerevisiae rad50 strain growth inhibition; at 50.0 µM; active compounds read high
Outline: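 Inhibition values express reduced yeast growth in compound-treated cultures relative to vehicle-treated controls.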

[2] = NCI Yeast Anticancer Drug Screen. Data for the mec2-1 strain (AID 157); settings: S. cerevisiae mec2-1 strain, at 50.0 µM, active compounds read high
Outline: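 Vehicle-treated cultures served as reference for growth inhibition of compound-exposed mec2-1 yeast.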

[3] = NCI Yeast Anticancer Drug Screen. Data for the sgs1 mgt1 strain (AID 161);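 note: 0% = growth of cultures given vehicle only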; settings: S. cerevisiae sgs1 mgt1 strain, at 50.0 µM, active compounds read high
Outline: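 Mutant yeast exposed to compound; growth scored against vehicle-only wells.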

[4] = NCI Yeast Anticancer Drug Screen. Data for the cln2 rad14 strain (AID 165);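 note: 0% = growth equal to vehicle treated cultures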; settings: S. cerevisiae cln2 rad14 strain, at 50.0 µM, active compounds read high
Outline: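 Each compound was tested on cln2 rad14 yeast. Inhibition of growth was calculated against vehicle-exposed controls.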

[5] = NCI Yeast Anticancer Drug Screen. Data for the bub3 strain (AID 167); settings: S. cerevisiae bub3 mutant strain, at 50.0 µM, active compounds read high
Outline: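 Steps: expose the mutant yeast strain to compound; grow alongside vehicle-treated cultures; measure growth; express inhibition against the vehicle cultures.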

[6] = NCI Yeast Anticancer Drug Screen. Data for the mlh1 rad18 strain (AID 175); settings: S. cerevisiae mlh1 rad18 strain growth inhibition; at 50.0 µM; active compounds read high
Outline: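 Vehicle-treated cultures served as the reference for growth inhibition in a yeast strain carrying DNA damage repair alterations exposed to each compound.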

Measured: growth inhibition

C/C=C(/C)C(=O)OC12CC(C)C3(O)C(C=C(CO)C[C@]4(O)C(=O)C(C)=CC34)C1C2(C)C (stereo not given in full)
inactive: [1] 16.2% | [2] 1.3% | [3] -12.6% | [4] -0.45% | [5] 7.5% | [6] 1.35%

COc1ccc(C(=O)C(CN(C)C)CN(C)C)cc1OC
inactive: [1] 30.6% | [2] 9.55% | [3] -14.1% | [4] -5.9% | [5] -11.7% | [6] -18.4%

CCCC(=O)NC(NC1CCCCC1)(C(=O)OCC)C(F)(F)F (stereo not given)
inactive: [1] -17.3% | [2] -0.15% | [3] -15.6% | [4] 18.4% | [5] -7.25% | [6] -45.1%

CC(=O)N(c1ccccc1)c1ccccc1
inactive: [1] 12.8% | [2] 13.2% | [3] 2.6% | [4] 6.05% | [5] -0.2% | [6] 4.1%

C[C@@]1(CO)CCc2c(c3ccccc3oc2=O)O1
inactive: [1] 2.2% | [2] 6.45% | [3] 9.55% | [4] 8% | [5] 1.8% | [6] -6.35%

COc1ccc(/C=C/C(=O)OCCC(C)C)cc1
inactive: [1] 3.7% | [2] -16.3% | [3] 3.5% | [4] 16.9% | [5] -21.2% | [6] -16.7%

Cc1ccc2oc(=O)cc(CC(=O)O)c2c1
inactive: [1] -6% | [2] -8.3% | [3] -10.4% | [4] 12.1% | [5] -10.7% | [6] -7.9%

COC(=O)N/N=C/c1cccc(C)n1
inactive: [1] -5.55% | [2] 2.05% | [3] -4.55% | [4] 0.7% | [5] -5.25% | [6] -11.6%

C/C(=C\C(N)=O)C(C)(C)C
inactive: [1] 4.15% | [2] -2.25% | [3] 9.35% | [4] 10.3% | [5] 21.9% | [6] -41.1%

CCC[C@@H]1CCCC[C@H]1C
inactive: [1] 0.55% | [2] -1.95% | [3] -5.3% | [4] -2.2% | [5] -14.2% | [6] 0.5%

CCC(C)NC(=O)/C=C/C(=O)NC(C)CC (stereo not given)
inactive: [1] 5.4% | [2] -4.25% | [3] -5.75% | [4] -29.7% | [5] 4.95% | [6] 8.5%

CC(C)(Oc1ccc2c(=O)cc(-c3ccccc3)oc2c1)C(=O)Nc1c(Cl)cccc1Cl
inactive: [1] 7.95% | [2] -18.8% | [3] 10.2% | [4] -59% | [5] 9.75% | [6] -14.8%

OCc1ccc(F)cc1
inactive: [1] -6.35% | [2] -14.6% | [3] -7.5% | [4] 3.25% | [5] -10.8% | [6] 3.45%

COC(=O)C(=O)Cc1cccc(OC(C)=O)c1C(=O)OC
inactive: [1] 8.55% | [2] 6.4% | [3] 6.6% | [4] -94% | [5] 9.35% | [6] 2.6%

O=C(CCCn1cnc([N+](=O)[O-])n1)NCCn1ccnc1[N+](=O)[O-]
inactive: [1] -3.1% | [2] -7.3% | [3] -10.3% | [4] -5.1% | [5] -13.6% | [6] -26.3%

O=C1ON(c2ccccc2)C(c2ccc(OCc3ccccc3)cc2)N1c1ccccc1 (stereo not given)
inactive: [1] 42.6% | [2] 14% | [3] 11.8% | [4] 4.35% | [5] 27.5% | [6] 26.8%

Cc1c([N+](=O)[O-])cc2c(c1[N+](=O)[O-])C(C)(C)C(C)CC2(C)C (stereo not given)
inactive: [1] 1.2% | [2] -15.8% | [3] 6.45% | [4] -15% | [5] 45.7% | [6] -10.9%

CC(=O)C(Cc1cccc([N+](=O)[O-])c1)Cc1cccc([N+](=O)[O-])c1
inactive: [1] -3.7% | [2] -7.8% | [3] -6.6% | [4] -38% | [5] 15.8% | [6] -9.45%

COc1cccc(C2N(Cc3ccccc3OC)CCCN2Cc2ccccc2OC)c1
inactive: [1] 8.15% | [2] 11.8% | [3] 29.5% | [4] 21.8% | [5] -5.8% | [6] 8%

CCOC(=O)c1c(SC(=O)c2ccc(C(C)(C)C)cc2)n(-c2ccccc2)c(=S)n(-c2ccccc2)c1=O
inactive: [1] 31.1% | [2] 0.55% | [3] 26.8% | [4] 6.45% | [5] 40% | [6] 18.9%
